Source: PubChem BioAssay
Rab9 prom act: qHTS Assay for Rab9 Promoter Activators | Potency, µM (titrated, usually from 9.22 µM), without a hit: at the top dose activation, negative = inhibition, actives largely listed as activators | Huh7 Rab9 promoter-luciferase reporter, luminescence, 24 h | 320,000 tested, 2.8% active; also: % of control where 0% means no effect; nearly all actives have a fitted effect of over 60% in size
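Measured in stably transfected Huh7 cells bearing a Rab9 promoter–luciferase construct: 24 h compound treatment at 37 °C, followed by luminescence detection.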
uPA generation: qHTS for Inhibitors of Cell Surface uPA Generation. cell surface uPA generation assay, qHTS. Potency, µM (highest dose often 38.3 µM), for the others: at the top dose activity change, negative = inhibition, most hits filed as inhibitors. 330,000 tested, 0.31% active. AID 540303, 2011; active = well fitted inhibition curve with a large enough effect; inconclusive = small, poorly fitted or top-dose-only effect; inactive = no such curve, though single readings can be large or run the other way; tested in mouse RAW 264.7 cells; also: % is scaled to controls: 0 for no effect and ±100 for the full control effect; nearly all actives have a fitted effect of over 55% in size
ELG1 genotox: qHTS screen for small molecules that induce genotoxicity in human embryonic kidney (HEK293T) cells expressing luciferase-tagged ELG1. HEK293T ELG1-luciferase reporter, luminescence, 16 h. Potency, µM (doses to about 46 µM), inactives show at the highest dose activity change, positive = activation, actives largely listed as activators. 330,000 tested, 1.3% active. AID 504466, 2011; also: % of control where 0% means no effect; nearly all actives have a fitted effect of over 60% in size
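Genotoxicity was scored as increased ELG1-luciferase reporter signal, measured by ONE-Glo luminescence (30 min, room temperature). Compound or vehicle exposure of the HEK293T reporter cells lasted 16 hr at 37°C.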
NPC1 promoter act: qHTS Assay for NPC1 Promoter Activators | 320,000 tested, 2.4% active | Potency, µM (doses to about 9.22 µM), without a hit: top-dose activation, hits mostly activators | Huh7 NPC1 promoter luciferase reporter, 24 h | AID 485313, 2010; also: % of control where 0% means no effect; nearly all actives have a fitted effect of over 60% in size
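Luminescence from an NPC1 promoter-driven luciferase reporter in stably transfected Huh7 cells was measured after 24 h compound treatment at 37 °C, followed by 10 min ambient incubation with luciferase detection reagent.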
SMN2 splice enh: qHTS Assay for Enhancers of SMN2 Splice Variant Expression. Potency, µM (titrated, usually from 46.1 µM), for inactives: top-dose activity change, positive = activation, hits mostly activators. HEK293 SMN2-luciferase splicing reporter, luminescence, 30-36 h. 210,000 tested, 2.8% active; also: % of control where 0% means no effect; nearly all actives have a fitted effect of over 55% in size
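qHTS luciferase splicing reporter: luminescence rises when SMN2 exon 7 is included in transfected HEK293 cells. Compound exposure lasted 30-36 h at 37C, with 4.5 mM final sodium butyrate as control, followed by a ONE-Glo read.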
FLuc counter: qHTS profiling assay for firefly luciferase inhibitor/activator using purifed enzyme and Km concentrations of substrates (counterscreen for miR-21 project); purified FLuc, Km substrates, luminescence inhibition; Potency, µM (top dose mostly 57.5 µM), for the others: top-dose activity change, negative = inhibition, usual class: inhibitors; Luciferin 4-monooxygenase (Photinus pyralis), P08659; 360,000 tested, 6.9% active;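 also: plate controls were vehicle for no effect and reference inhibitor for full effect; nearly all actives have a fitted effect of over 55% in size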
Target sequence (P08659 whole entry, looked up): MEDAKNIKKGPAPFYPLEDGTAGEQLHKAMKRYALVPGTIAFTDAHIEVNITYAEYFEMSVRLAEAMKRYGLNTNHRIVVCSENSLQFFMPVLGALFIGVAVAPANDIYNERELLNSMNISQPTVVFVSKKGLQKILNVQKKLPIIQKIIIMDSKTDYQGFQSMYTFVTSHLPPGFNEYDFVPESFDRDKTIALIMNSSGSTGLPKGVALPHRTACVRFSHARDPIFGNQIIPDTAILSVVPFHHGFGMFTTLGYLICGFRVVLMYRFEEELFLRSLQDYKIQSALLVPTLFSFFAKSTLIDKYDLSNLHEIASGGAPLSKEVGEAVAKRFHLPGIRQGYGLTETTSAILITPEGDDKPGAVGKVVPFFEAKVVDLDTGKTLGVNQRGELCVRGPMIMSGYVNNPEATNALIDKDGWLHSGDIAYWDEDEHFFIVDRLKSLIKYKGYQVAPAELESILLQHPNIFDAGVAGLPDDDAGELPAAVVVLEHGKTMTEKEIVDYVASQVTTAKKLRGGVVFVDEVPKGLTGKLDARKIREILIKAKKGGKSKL
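Purified P. pyralis luciferase, 10 nM final, with Km-level 10 uM D-luciferin and 10 uM ATP in 50 mM Tris acetate pH 7.5, 10 mM Mg acetate, 0.01% Tween-20, 0.05% BSA; 6-point qHTS titration about 60 µM downward; luminescence read.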
The depositor's hits bear a star; ? = inconclusive; nt = not tested or not shown; [ ] = remark or other dose. In the library only some 7.3% were active in any assay of this set; here they are far more common. Unless noted, calls follow the shape of the dose curve; as a rule, active = well fitted curve in the direction sought with a large enough effect; inconclusive = small, poorly fitted or top-dose-only effect, or another doubt; inactive = no such curve, though single readings can be large; an effect the other way counts as inactive or inconclusive. Potency is read from the fitted curve at half-maximal effect.

SMILES | Rab9 prom act | uPA generation | ELG1 genotox | NPC1 promoter act | SMN2 splice enh | FLuc counter
CCOc1ccc(NC(=S)N=Nc2c(O)[nH]c3ccccc23)cc1 | -4% | -5% | -10% | -8% | -41% | -16%
Fc1ccc(-c2nc(-c3cnccn3)no2)c(Cl)c1 | 0.32µM* | -4% | ? | 0.45µM* | nt | 2.4µM*
CCN1CCN(S(=O)(=O)c2ccc(C(=O)Nc3sc4c(c3C(N)=O)CCN(CC)C4)cc2)CC1 | -5% | -3% | -1% | 1% | nt | 1%
C=CCSc1ncnc2c1oc1nc3c(cc12)COC(C)(C)C3 | ? | 0% | ? | ? | nt | 13µM*
C/C(=N\Nc1nc(C)cc(-c2ccccc2)n1)c1ccc(C)o1 | -15% | 3% | -7% | -6% | -40% | ?
Cn1nc(C(=O)Nc2ccc3c(c2)OCCO3)cc1C(=O)O | -5% | -7% | 13% | 3% | -1% | 9.5µM*
Cc1ccc2nc(NCc3ccccc3)[nH]c2c1 | ? | -8% | 11µM* | 22% | 8.9µM* | 9.5µM*
CCOc1ccccc1C1CC(=O)Nc2cc(C)c(C)cc21 (centres undefined) | -25% | 7.1µM* | -3% | -24% | nt | -3%
Cc1cccc(/C=N/Nc2nncc3ccccc23)c1 | 0.32µM* | -15% | 0.46µM* | 0.56µM* | 2.5µM* | 0.85µM*
CCCn1ccc2c(OCC(=O)Nc3ccccc3C(=O)OCC)cccc2c1=O | nt | nt | nt | nt | nt | -1%
O=S(=O)(c1ccccc1)c1nc(-c2ccco2)oc1SCc1ccc(F)cc1 | nt | nt | nt | nt | -12% | -15%
CCc1ccccc1NC(=S)N(CCCN(C)C)Cc1cc2cc3c(cc2[nH]c1=O)OCO3 | -5% | 2% | 0% | -4% | -1% | -7%
CC(C)CCn1cnc2c(oc3nc4c(cc32)CCCC4)c1=O | 0.45µM* | ? | ? | 0.5µM* | nt | 1.7µM*
COC(=O)c1ccccc1NC(=O)c1noc2c1CCCC2 | 5% | nt | 8% | 7% | 11% | 17µM*
CCOC(=O)Nc1nnc(-c2ccc(OC)c(OC)c2)s1 | 6% | 1% | 4% | -3% | 5.6µM* | 1%
CC(=O)Oc1cccc(C(=O)Nc2ccc(NC(=O)c3cccs3)cc2)c1 | ? | 0% | ? | 4.5µM* | nt | -1%
Cc1ccc(-c2cc(C(=O)N/N=C/C(Br)=C/c3ccccc3)n[nH]2)o1 | 22% | -10% | -2% | -3% | -2% | 24µM*
COc1ccc(-c2csc(N(C)C(=O)c3ccco3)n2)cc1 | 4µM* | -2% | ? | ? | nt | 11µM*
Cc1cccc(C(=O)Nc2nc(C)c(C(=O)Nc3ccc4c(c3)CCC4)s2)c1 | -3% | ? | 9% | 0% | ? | 6.7µM*
COc1cc2[nH]c(C(=O)N3CCc4ccccc43)cc2c(OC)c1OC | ? | ? | ? | 24% | nt | 17µM*
O=C(Nc1ccccc1)Nc1ccccc1C(=O)NCc1ccccc1 | 15% | 0% | 1% | 5% | 1% | 21µM*
O=c1[nH]c(N/N=C/c2cc3c(cc2[N+](=O)[O-])OCO3)nc2ccccc12 | -2% | -2% | 4% | 4% | nt | -2%
COc1ccc(/C=C\C(=O)Oc2cccc(/C=N/NC(=O)Cc3ccc(OC)c(OC)c3)c2)cc1 | ? | -4% | ? | ? | 13µM* | 11µM*
O=C(Nc1ccc2c(c1)CCC2)c1c(F)cccc1Cl | 1.3µM* | -2% | 9.2µM* | 1.6µM* | 14µM* | 9.5µM*
COc1ccc(NC(=O)COc2ccccc2)c(OC)c1 | ? | -1% | 18µM* | ? | 21% | 19µM*
SMILES | Rab9 prom act | uPA generation | ELG1 genotox | NPC1 promoter act | SMN2 splice enh | FLuc counter
COc1ccc(-c2cn3c(n2)sc2cc(C(=O)Nc4c(C)cccc4C)ccc23)cc1 | nt | nt | nt | nt | nt | -9%
Cc1ccc(/C=C(\C#N)C(=O)Nc2cccc(Cl)c2)o1 | nt | nt | nt | nt | ? | -14%
Cn1c(=O)oc2cc(S(=O)(=O)N3CCCC(C(=O)NCCc4ccc(Cl)cc4)C3)ccc21 (centres undefined) | nt | nt | nt | nt | 19% | 1%
COC(=O)NC(C(=O)OC)(C(=O)OC)c1ccccc1 | nt | nt | nt | nt | 9% | nt
O=C(Nc1nnc(-c2ccc(Cl)cc2)o1)C1CCCCC1 | 25% | 7% | 3% | 22% | nt | -18%
CCc1ccc(CCC(=O)Nc2ccccc2C(=O)O)o1 | ? | nt | ? | ? | ? | 19µM*
Cc1ccc(CN(C(=O)COc2cccc(Cl)c2)c2ccccn2)o1 | nt | nt | nt | nt | nt | -2%
Cc1cc(C)cc(N(CCC#N)C(=O)CSc2nc3ccccc3c(=O)[nH]2)c1 | nt | 8% | 1% | nt | nt | nt
COc1cccc(C(=O)/C=C/c2ccc(N3CCCCC3)c([N+](=O)[O-])c2)c1 | -2% | -3% | 11% | -1% | -20% | 8.5µM*
O=C(Nc1ccc(CN2CCOCC2)cc1)c1ccc2ccccc2c1 | 1.4µM* | 0% | ? | 1µM* | nt | 8.5µM*
Cc1ccc(C(=O)CSc2nnc(C)s2)cc1 | 2.2µM* | 3% | ? | 2.2µM* | ? | 13µM*
Cc1cc(C(=O)COC(=O)c2cnccn2)c(C)n1-c1ccc(Br)cc1 | nt | -3% | -2% | nt | nt | nt
CCCCOC(=O)c1ccc(NC(=O)C2CCCO2)cc1 (centres undefined) | ? | 5% | 15% | 28% | 8% | ?
Cn1/c(=N/N=C/c2ccccn2)sc2ccccc21 | 1.1µM* | -3% | ? | 2.2µM* | 16µM* | 3.8µM*
Cc1cc(C)c(O)c(N)c1 | 1% | nt | 1% | 1% | nt | 2%
CN(C)c1ccc(NC(=O)c2cnsn2)cc1 | ? | -6% | ? | ? | nt | 3µM*
Cc1cccc(C(=O)Nc2cccc(NC(=O)c3ccccc3)c2)c1 | -3% | -7% | -2% | 10% | nt | 17µM*
Cc1cccc(NC(=O)c2cnc3sccn3c2=O)n1 | nt | 1% | nt | nt | nt | nt
CCSc1nc2ccccc2c(OCc2ccccc2Cl)c1C(=O)OC | nt | nt | nt | nt | nt | -10%
O=C(NCc1ccccc1)c1ccco1 | -4% | 12% | -2% | -1% | 9% | 3%
CC1CCCCN1C(=O)CSc1nc2ccccc2nc1Cc1ccccc1 (centres undefined) | nt | nt | nt | nt | nt | -16%
